# From ChEMBL document CHEMBL1157539, “Thousands of chemical starting points for antimalarial lead identification” (Nature, 2010)
# Experiments:
# Format in all cases: functional
# Plasmodium falciparum [1] = assay: GSK_TCMDC: Inhibition of Plasmodium falciparum 3D7 in whole red blood cells, using parasite LDH activity as an index of growth. Test compounds present at 2uM
# Plasmodium falciparum [2] = assay: GSK_TCMDC: Inhibition of Plasmodium falciparum Dd2 in whole red blood cells, using parasite LDH activity as an index of growth. Test compounds present at 2uM
# HepG2 = assay: GSK_TCMDC: Percent inhibition of human HepG2 cell line. Test compounds present at 10uM.
Compound,Inhibition (Plasmodium falciparum [1]),Inhibition (Plasmodium falciparum [2]),Inhibition (HepG2)
COc1nc2c(CCN3CC[C@H](NCc4cc(C#N)c5c(c4)CCO5)[C@H](O)C3)ccnc2cc1F,99%,71%,31%
CC(C)C[C@@H](/C=N/N1CCOC1=O)NC(=O)[C@H](CC(C)C)NC(=O)c1ccc(OCCN2CCOCC2)cc1,92%,87%,5%
O=C(NCC1CCC(C(=O)NCCN2CCCCC2)CC1)c1ccc(O)c(-c2ccc(Cl)c(Cl)c2)c1 (stereo not drawn),91%,22%,0%
Nc1cccc(-c2ccc3ccnc(N)c3c2)c1,91%,66%,30%
CC1(C)N=C(N)N=C(Nc2ccc(F)c(F)c2)N1.Cl,91%,1%,59%
Cc1cc(NCCC(=O)NCc2cccc(F)c2)nc(NCCc2ccc(F)cc2)n1.O=C(O)C(F)(F)F,89%,2%,0%
Cc1nc(NCCCn2ccnc2)cc(-c2cncc(-c3ccc(OC(F)(F)F)cc3)c2)n1,99%,11%,2%
Br.CC(C)(Cc1ccc(Cl)cc1)NCCCCCCNCCc1ccc(O)c(O)c1,90%,0%,45%
COc1ccc2oc(=O)c(C#N)c(O)c2c1,99%,0%,0%
Cc1cccc2nc(-c3cccc(-c4ccc(NC(=O)Cc5ccccn5)cc4)c3)[nH]c12,94%,57%,25%
COc1ccc(-c2cccc(NC(=O)c3ccc(Cl)cc3)c2)cc1CN(C)CCN(C)C.O=C(O)C(F)(F)F,99%,61%,37%
CC(=O)Nc1cccc(C(=O)Nc2cccc(-c3ccc(-c4nc5cc(F)ccc5[nH]4)s3)c2)c1,94%,30%,88%
CCn1c(C(C)C)cc2c3c(N)nc(N)nc3ccc21,92%,0%,67%
CCNC(=O)Nc1ccc(N(C)c2ccnc(NC3CC3)n2)cc1,100%,80%,21%
CC(=O)c1nccc(C)c1N,92%,0%,10%
CCOc1ccc2[nH]c(C)cc(=NN=Cc3ccc(Cl)cc3)c2c1,100%,100%,0%
Cc1cccc2nc(-c3cccc(-c4ccc(NC(=O)C(C)CN5CCOCC5)cc4)c3)[nH]c12 (stereo not drawn),93%,30%,7%
N[C@@H](Cc1cc(I)c(Oc2ccc(O)c(Cl)c2)c(I)c1)C(=O)O,96%,0%,0%
COc1ccc(-c2ccc(NC(=O)c3cccc(Cl)c3)c(F)c2)cc1CN1CCCN(C)CC1.O=C(O)C(F)(F)F,100%,42%,43%
CC(C)c1ccc(CN(C)CCCCNC(=O)c2ccc(NC(=O)c3ccc(Cl)cc3)cc2)cc1,92%,0%,17%
C[C@H]1CN(Cc2cccc(-c3cc(CNC(=O)c4cccc(CC5CCN(C)CC5)c4)ccc3F)c2)CCN1C,100%,99%,42%

Compound,Inhibition (Plasmodium falciparum [1]),Inhibition (Plasmodium falciparum [2]),Inhibition (HepG2)
N#CCCN1CCN(Cc2cccc(-c3ccc(-c4nc5ccccc5[nH]4)cc3)c2)CC1.O=C(O)C(F)(F)F,93%,20%,18%
N#Cc1ccc(CN2CCC(Oc3ccc(NC(=O)c4ccsc4)cc3Cl)C2)cc1.O=C(O)C(F)(F)F (stereo not drawn),88%,79%,29%
CCCCNC[C@@H](O)[C@H](Cc1ccccc1)NC(=O)c1cc(NCC)cc(N2CCCCS2(=O)=O)c1.Cl,99%,98%,11%
CN1CCC(Oc2ccc(CN3CC[C@H](NC(=O)c4ccc(Cl)c(Cl)c4)C3)c3ccccc23)C1.O=C(O)C(F)(F)F (stereo partly drawn),100%,82%,52%
CCCCCN1CCCC(NS(=O)(=O)c2ccc(C(=O)Nc3cccc(C(F)(F)F)c3)cc2)C1.O=C(O)C(F)(F)F (stereo not drawn),97%,3%,30%
CN(C)CCCOC(=O)c1cc2cc(-c3ccccc3)ccc2n1S(=O)(=O)Cc1ccccc1.Cl,100%,70%,13%
Fc1ccc2[nH]c(-c3cccc(-c4ccc(CNCc5ccccc5)cc4)c3)nc2c1.O=C(O)C(F)(F)F,100%,89%,27%
CCCNC(=O)Nc1cc2cc(-c3ccc(CN4CCCC4)cc3)ccc2n2c(C)nnc12,93%,11%,67%
Cc1ccc([N+](=O)[O-])cc1NC(=O)N(CC(O)c1ccccc1)C1CCCCC1 (stereo not drawn),100%,98%,11%
Cc1ccc(Nc2nccc(NCC(O)c3cccc(C)c3)n2)cc1 (stereo not drawn),90%,23%,22%
Cc1cccc(Nc2nccc(NCC(O)c3cccc(C(F)(F)F)c3)n2)c1 (stereo not drawn),100%,94%,25%
CC(C)CCN1CCCN(Cc2ccc(C(=O)Nc3ccc(C(C)(C)C)cc3)cc2)CC1.O=C(O)C(F)(F)F,92%,12%,49%
CC(C)(C)c1ccc(NC(=O)c2cccc(CN3CCCN(Cc4cccc(Cl)c4)CC3)c2)cc1.O=C(O)C(F)(F)F,85%,30%,61%
O=C(Nc1cccc(F)c1)N1CCC(CN2CCOC(c3ccccc3)(c3ccccc3)C2)CC1,96%,97%,12%
N=C(N)NC(=O)Nc1cc(Cl)c(F)c(Cl)c1,100%,64%,22%
O=C(Nc1cccc(-c2cc(-c3c(Cl)cccc3Cl)no2)c1)c1cncc(-c2cccs2)c1,91%,39%,0%
CCc1ccc(NC(=O)c2ccc(CN3CCCN(Cc4cccc(C)c4)CC3)cc2)cc1.O=C(O)C(F)(F)F,80%,0%,53%
CCCCNC(=O)[C@H](CC1CCCCC1)NC(=O)c1ccc(O)c(-c2ccc(Cl)c(Cl)c2)c1,98%,99%,0%
COCCNC(=O)c1ccc(OC2CCN(CC(C)=Cc3ccccc3)CC2)c(Cl)c1,94%,95%,18%
CNCCCNc1ccnc2cc(Cl)ccc12,100%,25%,11%
CN1CCN(c2ccc(Nc3c(C(N)=O)cnc4cc(-c5ccoc5)ccc34)cc2C(F)(F)F)CC1.Cl,100%,97%,13%

Compound,Inhibition (Plasmodium falciparum [1]),Inhibition (Plasmodium falciparum [2]),Inhibition (HepG2)
O=C(Nc1ccccc1)N(Cc1ccc(-c2cccc(CNC3CCCC3)c2)cc1)C1CCN(Cc2ccccc2)CC1.O=C(O)C(F)(F)F,100%,67%,43%
CCCN1CCN(c2ccccc2NS(=O)(=O)c2ccc(C(=O)Nc3ccc(Cl)cc3)cc2)CC1.O=C(O)C(F)(F)F,84%,9%,17%
Cc1nc(-c2ccc(-c3ccc(C(=O)Nc4ccc(Cl)c(N5CCN(C)CC5)c4)cc3)c(C)c2)no1,100%,47%,23%
CCC(CC)(Cc1ccccc1)NC(=O)[C@H](CC1CCCCC1)Nc1ccc(C#N)c2ccccc12.O=C(O)C(F)(F)F,95%,76%,4%
O=C(C1CC1)N1c2ccccc2CCc2ccccc21,98%,57%,40%
COc1ccc(CNc2cc(C)nc3sc4c(c23)CCC2(C4)OCCO2)cc1,96%,2%,4%
CCNC(C)(C)CN(Cc1ccc(-c2ccc(C(F)(F)F)cc2)cc1)C(=O)Cn1c(SCc2ccc(F)cc2)nc(=O)c2c1CCC2.O=C(O)C(O)C(O)C(=O)O,95%,94%,99%
COc1ccc2nccc([C@@H](O)CN3CCC(NCc4ccc5nnsc5c4)CC3)c2c1.O=C(O)C(=O)O,99%,0%,16%
Cc1cc(N[C@@H](Cc2ccccc2)C(=O)NCc2cccc(F)c2)nc(NCc2ccccc2C)n1.O=C(O)C(F)(F)F,100%,75%,6%
O=[N+]([O-])c1ccc(Nc2nc(N/N=C/c3cccc(O)c3)nc(N3CCCC3)n2)cc1,88%,9%,0%
COc1cc(NC(=O)c2cccs2)c(C(=O)NCc2ccc(C)cc2)cc1OC,93%,88%,3%
O=C(Nc1ccc(OC2CCN(Cc3ccc(F)cc3)C2)c(Cl)c1)c1ccsc1.O=C(O)C(F)(F)F (stereo not drawn),98%,95%,26%
CC(C)c1ccc(NC(=O)NCC2CCCN(CCCCCNC(=O)/C=C/c3ccc(Cl)c(Cl)c3)C2)cc1 (stereo not drawn),98%,6%,87%
Cc1nnsc1C(=O)Nc1ccc(-c2ccc(-c3nc4cccc(C)c4[nH]3)s2)cc1,100%,61%,63%
CCCCN(CCCC)CCC(O)C(=Cc1ccc(Cl)cc1Cl)c1ccc(C(F)(F)F)cc1N (stereo not drawn),100%,99%,0%
Fc1ccc(C=NNc2nc3ccccc3[nH]2)cc1,98%,58%,0%
N[C@@H](Cc1cc(I)c(Oc2ccc(O)c(C(=O)O)c2)c(I)c1)C(=O)O,97%,21%,57%
O=C(Nc1ccccc1)N(Cc1ccc(-c2ccc(CNCc3ccc4c(c3)OCO4)cc2)cc1)C1CCN(Cc2ccccc2)CC1.O=C(O)C(F)(F)F,98%,41%,21%
CN1CCCN(c2ccnc3cc4c(cc23)N(C(=O)c2ccccc2Cl)CC4)CC1.Cl,88%,30%,4%
